Experimental data taken from the supplement of paper PMC6992640.
± gives the standard deviation of the averaged measurements.

What was measured:
Assay in all cases: cell viability (% of vehicle); higher = less cytotoxic
HCI01 [1] = cells of a triple-negative basal-like breast cancer xenograft; conditions: 1 µM; 72 h
UCD52 [2] = cells of a triple-negative basal-like breast cancer xenograft; conditions: 1 µM; 72 h
WHIM2 [3] = cells of a triple-negative basal-like breast cancer xenograft; conditions: 1 µM; 72 h
WHIM30 [4] = cells of a triple-negative basal-like breast cancer xenograft; conditions: 1 µM; 72 h
HCI01 [5] = conditions: 10 µM; 72 h
HCI03 = cells of an ER-positive luminal breast cancer xenograft; conditions: 10 µM; 72 h
HCI09 = cells of a triple-negative luminal androgen receptor type breast cancer xenograft; conditions: 10 µM; 72 h
HCI11 = cells of an ER-positive luminal breast cancer xenograft; conditions: 10 µM; 72 h
HCI13 = cells of an ER-positive luminal breast cancer xenograft; conditions: 10 µM; 72 h
HCI16 = cells of a triple-negative basal-like breast cancer xenograft; conditions: 10 µM; 72 h
UCD52 [6] = conditions: 10 µM; 72 h
WHIM2 [7] = conditions: 10 µM; 72 h
WHIM30 [8] = conditions: 10 µM; 72 h

Row | Structure (SMILES) | cell viability (HCI01 [1]) | cell viability (UCD52 [2]) | cell viability (WHIM2 [3]) | cell viability (WHIM30 [4]) | cell viability (HCI01 [5]) | cell viability (HCI03) | cell viability (HCI09) | cell viability (HCI11) | cell viability (HCI13) | cell viability (HCI16) | cell viability (UCD52 [6]) | cell viability (WHIM2 [7]) | cell viability (WHIM30 [8])
1 | CCN(CC)CCCC(C)Nc1ccnc2cc(Cl)ccc12.O=P(O)(O)O.O=P(O)(O)O (stereo unspecified) [Chloroquine diphosphate] | 88.7 | 68.5 | 77.4 | 81.2 | 75.4 ± 4.4 | 93.1 | 95.5 ± 18 | 88.4 | 142 ± 20 | 102 | 72.7 ± 0.86 | 71.2 ± 17 | 74.46 ± 0.26
2 | CCC(=C(c1ccccc1)c1ccc(OCCN(C)C)cc1)c1ccccc1.O=C(O)CC(O)(CC(=O)O)C(=O)O [Tamoxifen Citrate] | 111 | 101 | 86.2 | 99.9 | 74 ± 57 | 78.8 | 28.1 ± 6 | 96.5 | 37.6 ± 3.9 | 59.7 | 34.5 ± 0.98 | 42.4 ± 7.6 | 104 ± 7.1
3 | Nc1ccn(C2OC(CO)C(O)C2O)c(=O)n1 (stereo unspecified) [Cytarabine] | 75 | 106 | 87.1 | 80.9 | 65 ± 1.2 | 101 | 94.2 ± 1.1 | 136 | 76.4 ± 11 | 83.3 | 91.4 ± 17 | 58.4 ± 8.6 | 86.07 ± 0.15
4 | CN1CCC(COc2cnc(-c3cccc(Cn4nc(-c5cccc(C#N)c5)ccc4=O)c3)nc2)CC1 | 83.2 | 79.2 | 97.8 | 79.6 | 87.4 ± 46 | 45.7 | 15.5 ± 4.2 | 57.6 | 72.4 ± 35 | – | 28 ± 5.6 | 34.3 ± 2.1 | 65.8 ± 4.3
5 | COC1=C(OC)C(=O)C(CCCCCCCCCCO)=C(C)C1=O [Idebenone] | 91.1 | 90.2 | 107 | 94.5 | 34 ± 2.8 | 107 | 39.1 ± 18 | 87.2 | 92.2 ± 61 | 104 | 78.2 ± 6.6 | 78.4 ± 30 | 51.9 ± 20
6 | CC(O)C(=O)O.CCOc1ccc2nc3cc(N)ccc3c(N)c2c1.O [Ethacridine lactate monohydrate] | 83.7 | 95.6 | 58.8 | 68.3 | 57.6 ± 15 | 41.6 | 24.4 ± 4.4 | 36.3 | 57.4 ± 17 | – | 158 ± 32 | 49.6 ± 8.4 | 76.2 ± 3
7 | CCC(NC(=O)C(C)NC)C(=O)N1CC(O)CC1Cc1c(-c2[nH]c3cc(F)ccc3c2CC2CC(O)CN2C(=O)C(CC)NC(=O)C(C)NC)[nH]c2cc(F)ccc12 (stereo unspecified) | 82.8 | 68.5 | 36.3 | 56.6 | 133 ± 5.6 | 99.5 | 146 ± 36 | 128 | – | 115 | 93.8 ± 8.2 | 114.1 ± 0.19 | 149 ± 20
8 | C=CC(=O)Nc1cc(Nc2nccc(-c3cn(C)c4ccccc34)n2)c(OC)cc1N(C)CCN(C)C | 57.6 | 63 | 52.7 | 61.8 | 41.7 ± 1 | 39.9 | 50.4 ± 36 | 61.3 | 51.7 ± 3.8 | 60.7 | 30.1 ± 0.95 | 44.5 ± 7.7 | 41.7 ± 1.9
9 | C[C@H]1O[C@@H](O[C@H]2[C@@H](O)C[C@H](O[C@H]3[C@@H](O)C[C@H](O[C@H]4CC[C@@]5(C)[C@H](CC[C@@H]6[C@@H]5C[C@@H](O)[C@]5(C)[C@@H](C7=CC(=O)OC7)CC[C@]65O)C4)O[C@@H]3C)O[C@@H]2C)C[C@H](O)[C@@H]1O [Digoxin] | 50.6 | 25.3 | 138 | 25.7 | 35.2 ± 3 | 97.9 | 40.1 ± 17 | 69.2 | – | 45.8 | 66.6 ± 8.6 | 66.4 ± 7.6 | 41.4 ± 1.1
10 | Clc1ccc(COC(Cn2ccnc2)c2ccc(Cl)cc2Cl)cc1.O=[N+]([O-])O (stereo unspecified) [Econazole nitrate] | 101 | 92 | 115 | 92.7 | 33.7 ± 2 | 88.1 | 27.3 ± 11 | 116 | 36.3 ± 1.7 | 105 | 54 ± 2.1 | 45.3 ± 14 | 90.6 ± 24
11 | CC1(C)Cc2c(-c3ccccc3)c(-c3ccc(Cl)cc3)c(CC(=O)O)n2C1 [Licofelone] | 125 | 103 | 90.3 | 97.1 | 46.1 ± 16 | 99.4 | 31.5 ± 2.2 | 90.2 | 84.6 ± 0.91 | 89.5 | 86.3 ± 4 | 47.3 ± 7 | 88.4 ± 11
12 | C1=C\COCc2cc(ccc2OCCN2CCCC2)Nc2nccc(n2)-c2cccc(c2)COC/1 [Pacritinib] | 70.5 | 49.1 | 77.3 | 47.3 | 28.9 ± 7.5 | – | 25.9 ± 3.1 | 131 | 50.7 ± 7 | 133 | 35.1 ± 1.6 | 49.9 ± 4.6 | 50.7 ± 17
13 | COc1cccc2c1C(=O)c1c(O)c3c(c(O)c1C2=O)CC(O)(C(=O)CO)CC3OC1CC(N)C(O)C(C)O1.Cl (stereo unspecified) [Epirubicin HCl] | 105 | 35.9 | 22.2 | 46.4 | 56.2 ± 19 | – | 26.2 ± 13 | 50.5 | – | 35.4 | 22.7 ± 4 | 29.1 ± 15 | 50.8 ± 12
14 | CCN(CC)C(=O)C1(c2ccccc2)CC1CN.Cl (stereo unspecified) [Milnacipran HCl] | – | – | – | – | 68.6 ± 44 | 137 | 96.4 ± 9.2 | 98.1 | 127 ± 14 | 105 | 86.4 ± 1.7 | 93.8 ± 47 | –
15 | Cc1c(OCC(F)(F)F)ccnc1CS(=O)c1nc2ccccc2[n-]1.[Na+] (stereo unspecified) [Lansoprazole sodium] | – | – | – | – | 181 ± 1.4 | 145 | 124 ± 9 | 163 | 135 ± 5.7 | 152 | 138.2 ± 0.31 | 143 ± 9.9 | –
16 | NC(=O)c1cnccn1 [Pyrazinamide] | – | – | – | – | 66.5 ± 42 | 126 | 90.8 ± 15 | 93.8 | 99.7 ± 1.4 | 98.9 | 85.8 ± 0.98 | 90.2 ± 30 | –
17 | CCOC(=O)c1c(C)n(C)c2ccc(O)cc12 [Mecarbinate] | – | – | – | – | 72.1 ± 43 | 152 | 111 ± 4.2 | 90.9 | 135 ± 14 | 115 | 87.3 ± 3.8 | 99.6 ± 22 | –

Row | Structure (SMILES) | cell viability (HCI01 [1]) | cell viability (UCD52 [2]) | cell viability (WHIM2 [3]) | cell viability (WHIM30 [4]) | cell viability (HCI01 [5]) | cell viability (HCI03) | cell viability (HCI09) | cell viability (HCI11) | cell viability (HCI13) | cell viability (HCI16) | cell viability (UCD52 [6]) | cell viability (WHIM2 [7]) | cell viability (WHIM30 [8])
18 | CC(=O)C1(O)Cc2c(O)c3c(c(O)c2C(OC2CC(N)C(O)C(C)O2)C1)C(=O)c1ccccc1C3=O.Cl (stereo unspecified) [Idarubicin HCl] | – | 32.5 | 28.8 | 41.2 | 37.5 ± 5.3 | 67.6 | 28.4 ± 1.2 | 27.8 | 47.1 ± 3.2 | 32.1 | 31.4 ± 6.4 | 29.3 ± 9.9 | 44.7 ± 14
19 | COC(=O)Nc1nc2ccc(Sc3ccccc3)cc2[nH]1 [Fenbendazole] | – | – | – | – | 193 ± 48 | 129 | 182 ± 25 | 129 | 155 ± 32 | 153 | 121.4 ± 0.081 | 142 ± 20 | –
20 | CC(C)c1nc(N(C)S(C)(=O)=O)nc(-c2ccc(F)cc2)c1C=CC(O)CC(O)CC(=O)[O-].CC(C)c1nc(N(C)S(C)(=O)=O)nc(-c2ccc(F)cc2)c1C=CC(O)CC(O)CC(=O)[O-].[Ca+2] (stereo unspecified) [Rosuvastatin Calcium] | 96.2 | 83.1 | 83.4 | 84.8 | 109 ± 2.8 | 115 | 112 ± 44 | – | 126 ± 30 | 117 | 50.8 ± 4.2 | 44.1 ± 6.8 | 88.4 ± 11
21 | Cc1nc(=O)c2cc(CN(C)c3ccc(C(=O)NC(CCC(=O)O)C(=O)O)s3)ccc2[nH]1 (stereo unspecified) [Raltitrexed] | – | – | – | – | 93.9 ± 5.5 | 122 | 104 ± 27 | 86.9 | 95.59 ± 0.3 | 99 | 106 ± 4 | 116 ± 2 | –
22 | CC(C)CC(NC(=O)C(CCc1ccccc1)NC(=O)CN1CCOCC1)C(=O)NC(Cc1ccccc1)C(=O)NC(CC(C)C)C(=O)C1(C)CO1 (stereo unspecified) [Carfilzomib (PR-171)] | 29.2 | 16.6 | 43.9 | 22.9 | 32.3 ± 3.5 | – | 25.7 ± 4.7 | 55.9 | 32.9 ± 4.7 | 38.9 | 64.4 ± 11 | 26.4 ± 11 | 68.8 ± 2.6
23 | CCCc1cc(=O)[nH]c(=S)[nH]1 [Propylthiouracil] | – | – | – | – | 70.4 ± 44 | 153 | 100 ± 12 | 97.8 | 143 ± 30 | 120 | 91.2 ± 3.8 | 100 ± 38 | –
24 | CC(=O)NC1C(N=C(N)N)C=C(C(=O)O)OC1C(O)C(O)CO (stereo unspecified) [Zanamivir] | – | – | – | – | 82.4 ± 58 | 156 | 96 ± 12 | 90.8 | 108 ± 2.3 | 113 | 90.4 ± 1.5 | 106 ± 31 | –
25 | CCN(CC)CCNC(=O)c1c(C)[nH]c(C=C2C(=O)Nc3ccc(F)cc32)c1C [Sunitinib] | 81.1 | 73 | 66 | 86.7 | 106 ± 39 | 134 | 71.8 ± 35 | 134 | – | 125 | 61.8 ± 3.4 | 104 ± 68 | 37.9 ± 7.1
26 | COc1ccc2cc(CCC(C)=O)ccc2c1 [Nabumetone] | – | – | – | – | 170 ± 32 | 172 | 200 ± 62 | 141 | 199 ± 10 | 136 | 151 ± 25 | 117 ± 11 | –
27 | CC1(COc2ccc3c(c2)ncn3-c2ccc3cccc(N4CCC(N)CC4)c3n2)COC1 | 97.6 | 138 | – | 71.3 | 41.1 ± 22 | – | 12.7 ± 2.4 | – | 26.6 ± 24 | – | 34 ± 9.8 | 35 ± 13 | 60.3 ± 3.4
28 | CC[C@@]1(O)C(=O)OCc2c1cc1n(c2=O)Cc2cc3c(CN(C)C)c(O)ccc3nc2-1.Cl [Topotecan HCl] | 65.4 | 93.4 | 49.6 | 41.7 | 38 ± 13 | – | 35.2 ± 10 | 51.9 | 54.7 ± 1.9 | 69.1 | 42 ± 7.3 | 43.7 ± 2.5 | 82.1 ± 9.8
29 | CN1CCN(CCCN2c3ccccc3Sc3ccc(Cl)cc32)CC1 [Prochlorperazine] | – | – | – | – | 113 ± 3 | 118 | 98.8 ± 8.7 | 91.1 | 128 ± 17 | 92.1 | 63.7 ± 7.7 | 74.7 ± 5 | –
30 | O=c1cc[nH]c(=O)[nH]1 [Uracil] | – | – | – | – | 120 ± 20 | 139 | 116 ± 28 | 98.8 | 64.47 ± 0.33 | 116 | 101 ± 7 | 135 ± 11 | –
31 | COC(c1ccccc1)(c1ccccc1)C(Oc1nc(C)cc(C)n1)C(=O)O (stereo unspecified) [Ambrisentan] | – | – | – | – | 79.8 ± 52 | 128 | 92.8 ± 15 | 84 | 94.1 ± 1.8 | 106 | 74.7 ± 11 | 107 ± 16 | –
32 | CCc1cnn2c(NCc3ccc[n+]([O-])c3)cc(N3CCCCC3CCO)nc12 (stereo unspecified) | 46.8 | 29.2 | 38.1 | 34.9 | 38.1 ± 3.4 | – | 62.5 ± 35 | 72.6 | – | 92.9 | 42.1 ± 6.4 | 48.7 ± 12 | 66.2 ± 6.1
33 | CCC1OC(=O)CC(O)C(C)C(OC2OC(C)C(OC3CC(C)(O)C(O)C(C)O3)C(N(C)C)C2O)C(CC=O)CC(C)C(=O)C=CC(C)=CC1COC1OC(C)C(O)C(OC)C1OC.O=C(O)C(O)C(O)C(=O)O (stereo unspecified) [Tylosin tartrate] | – | – | – | – | 75.1 ± 40 | 165 | 88.2 ± 5.5 | 82.3 | 97.3 ± 33 | 126 | 85.2 ± 5.8 | 110.8 ± 0.8 | –
